Hit rate of the full screen: of about 390,000 compounds, about 17,000 (4.4%) were called active. Another 8% or so got no clear call; they are omitted. Calls come from the whole dose curve; as a rule, active = well fitted inhibition curve with a large enough effect; inconclusive = small, poorly fitted or top-dose-only effect; inactive = no such curve, though single readings can be large or run the other way. For the sample, actives were picked, then their nearest neighbours and some compounds at random.
% is set by controls: 0 for no effect and ±100 for the full control effect; potency is the fitted concentration of half-maximal effect.

The target in this test is Lysine-specific demethylase 4A (Homo sapiens) (UniProt O75164). Nature of the test: qHTS Assay for Inhibitors of JMJD2A-Tudor Domain. Note: nearly all actives have a fitted effect of over 50% in size. Particulars: AlphaScreen JMJD2A-Tudor / H3K4me3 peptide binding; series mostly up to 114 µM; activity change, negative = inhibition: at the top concentration.
Chain of Lysine-specific demethylase 4A (Homo sapiens) (O75164 whole entry, looked up, the tested form may be a part): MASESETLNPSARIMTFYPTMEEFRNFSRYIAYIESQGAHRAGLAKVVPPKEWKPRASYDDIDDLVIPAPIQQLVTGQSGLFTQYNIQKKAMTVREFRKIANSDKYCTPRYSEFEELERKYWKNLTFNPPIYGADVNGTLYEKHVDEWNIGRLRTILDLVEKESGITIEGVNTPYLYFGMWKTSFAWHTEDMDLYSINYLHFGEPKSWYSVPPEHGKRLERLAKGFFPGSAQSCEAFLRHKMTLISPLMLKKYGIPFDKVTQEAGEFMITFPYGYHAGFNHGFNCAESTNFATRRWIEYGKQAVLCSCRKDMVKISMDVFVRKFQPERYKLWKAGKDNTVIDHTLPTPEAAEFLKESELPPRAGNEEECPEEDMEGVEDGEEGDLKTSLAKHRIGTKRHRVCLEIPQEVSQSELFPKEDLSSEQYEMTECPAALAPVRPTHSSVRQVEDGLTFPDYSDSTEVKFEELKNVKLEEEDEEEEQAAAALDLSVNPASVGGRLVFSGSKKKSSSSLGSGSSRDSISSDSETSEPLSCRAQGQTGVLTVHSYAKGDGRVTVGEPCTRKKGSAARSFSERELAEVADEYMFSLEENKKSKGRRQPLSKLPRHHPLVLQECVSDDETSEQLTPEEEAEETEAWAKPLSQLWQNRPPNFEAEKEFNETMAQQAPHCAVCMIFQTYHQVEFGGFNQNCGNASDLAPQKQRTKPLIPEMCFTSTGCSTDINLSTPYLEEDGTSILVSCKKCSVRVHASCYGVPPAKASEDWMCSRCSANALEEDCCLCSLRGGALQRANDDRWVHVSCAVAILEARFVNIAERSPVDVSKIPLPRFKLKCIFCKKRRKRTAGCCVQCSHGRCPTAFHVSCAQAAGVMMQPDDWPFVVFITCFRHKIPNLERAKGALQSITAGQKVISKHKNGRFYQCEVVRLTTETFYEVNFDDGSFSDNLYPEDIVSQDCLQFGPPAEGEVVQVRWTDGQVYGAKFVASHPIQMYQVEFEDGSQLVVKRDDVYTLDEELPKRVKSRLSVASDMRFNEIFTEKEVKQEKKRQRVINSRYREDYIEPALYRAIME
In the case of `Clc1ccccc1-c1cc(COc2ccc3ccccc3c2)no1`, the “activity change, negative = inhibition” value was 186% (inactive).

Consider `Cc1cc(Br)ccc1NC(=S)NC1CCCC1`, for which the “activity change, negative = inhibition” value is -10.3% (inactive). Still for that read-out and setting: the same measure for `COC(=O)c1ccc(NC(=O)CCc2c(C)nn(-c3ccc(N4CCCC4)nn3)c2C)cc1`: -28% (inactive); for `COc1ccc(OCC(=O)Nc2ccc(N3CCC(C)CC3)cc2)cc1`: -14.1% (inactive); for `O=C(Nc1ccccc1Cl)N1CCC(CN2CCCCC2)CC1`: 3.85% (inactive). Take `O=C(c1cccnc1)N(Cc1ccccc1)C(=O)c1cccnc1`: the “activity change, negative = inhibition” value was -11% (inactive).

As to `CCc1nnc(NC(=O)c2nc3nccc(C)n3n2)s1`, the Potency is 35.5 µM (active). With `COc1ccc(Cc2nnc(NC(=O)Cc3cccs3)s2)cc1`, the Potency was 28.2 µM (active). As for `CCOC(=O)c1c(NC(=O)CSc2nnc(Cc3csc(N)n3)n2C)sc(C)c1C`, the Potency is 39.8 µM (active). Turning to `COc1ccc(NCCc2ccccn2)cc1`, the Potency is 79.4 µM (active).

As for `CC(C)(C)CN1C(=O)C(=O)NC[C@H]1Cc1cccc2ccccc12`, the “activity change, negative = inhibition” value is -5.07% (inactive).

On to `O=C(Nc1nc(-c2ccco2)c(-c2ccco2)s1)c1ccco1`, for which the Potency was 50.1 µM (active). For `Cc1nn(CC(=O)O)c(=O)c2cc3cc(F)ccc3n12`, the “activity change, negative = inhibition” value is -6.18% (inactive). `COc1ccc(CCNc2nc(-c3ccc(F)cc3)cc(C(F)(F)F)n2)cc1OC`: the “activity change, negative = inhibition” value was 6.14% (inactive).

For the compound `COC(=O)c1ccc(-c2nc3cc(NC(C)=O)ccc3o2)cc1`, the “activity change, negative = inhibition” value is -2.29% (inactive). In the case of `COc1cc(C(=O)NCCc2csc3nc(-c4ccccc4C)nn23)cc(OC)c1OC`, the “activity change, negative = inhibition” value was -19.2% (inactive). With `Cc1cc(OCC(=O)NC2CCN(C)CC2)ccc1[N+](=O)[O-]`, the “activity change, negative = inhibition” value is -9.59% (inactive). In the case of `O=C(N/N=C/c1cc(Cl)cc([N+](=O)[O-])c1O)C(O)(c1ccccc1)c1ccccc1`, the Potency is 50.1 µM (active).

Take `Cc1cc(C)nc(N(C#N)CC(=O)Nc2ccccc2)n1`: the “activity change, negative = inhibition” value is -7.56% (inactive). For `O=C(CSc1ncc(S(=O)(=O)c2ccc(Br)cc2)c(=O)[nH]1)Nc1ccc2c(c1)OCCO2`, the “activity change, negative = inhibition” value is -23.6% (inactive). The same measure, in the same setting: next, `Cc1nnc(NCc2ccccc2)c2c1nnn2Cc1ccc(F)cc1`: -13.8% (inactive); `COc1ccc2c(c1)c(N1CCCC1=O)c(C(=O)Nc1ccc(OC)c(Cl)c1)n2C`: -28.3% (inactive). The same measure, in the same setting: next, `COc1ccccc1NC(=O)CN1C(=O)c2ccccc2Sc2ccc(C(=O)N3CCCC3)cc21`: -18.3% (inactive); `CCOC(=O)c1c(S(=O)(=O)N2CCC(C(=O)NCc3ccccc3OC)CC2)c(C)n(C)c1C`: -14% (inactive).

Take `CCOc1ccc(C(=O)N2CCN(CCc3ccccn3)CC2)cc1`: the “activity change, negative = inhibition” value is -17.5% (inactive). Same read-out and setting: next, `CC(CNC(=O)Cn1cnc2c(OCc3ccccc3)ncnc21)c1ccccc1` (stereo unspecified): -17.3% (inactive); `COc1cc(C(=O)Nc2ccc(OCc3cc(=O)n4ccc(C)cc4n3)cc2)cc(OC)c1OC`: -2.6% (inactive); `CC(CN1CCOCC1)c1ccccc1` (stereo unspecified): -4.19% (inactive).

With `Cc1nc2ccc(S(=O)(=O)NC(C(=O)NCc3ccccc3Cl)C(C)C)cc2s1` (stereo unspecified), the “activity change, negative = inhibition” value is -16.2% (inactive). Same read-out and setting: the same measure for `O=C(N/N=C/c1ccccn1)C12CC3CC(CC(C3)C1)C2`: 6.29% (inactive). Still for that read-out and setting: next, `Cn1nc(-c2ccccc2)c2cc([N+](=O)[O-])ccc21`: -20.8% (inactive).

As to `CCOc1ccccc1CNC(=O)c1cnc2c(-c3ccc(OCC)c(OCC)c3)c(C)nn2c1C`, the “activity change, negative = inhibition” value was -20% (inactive). The same measure, in the same setting: next, `CC/S(CC1CC1(Cl)Cl)=N\S(=O)(=O)c1ccc(C)cc1` (stereo unspecified): -13.1% (inactive); `O=C(O)c1ccc2c(c1)N(Cc1ccc(F)cc1)C(=O)c1ccccc1S2=O` (stereo unspecified): -20.8% (inactive). The same measure, in the same setting: next, `CCn1c(SCC(=O)NNC(=O)c2ccc(OC)cc2)nnc1C(C)C`: -10.6% (inactive). In the case of `CCN(C(=O)CSc1ncn[nH]1)c1cccc2ccccc12`, the Potency is 3.16 µM (active).

For the compound `COc1ccc(C2C(C(C)=O)=C(O)C(=O)N2c2nccs2)cc1` (stereo unspecified), the “activity change, negative = inhibition” value was -2.41% (inactive).

Turning to `CN(Cc1ccccc1)C(=O)c1cn(C)c2ccc(S(=O)(=O)N(C)C3CCCCC3)cc2c1=O`, the “activity change, negative = inhibition” value is 1.67% (inactive). On the same count and under the same terms, next, `Cc1cccc(NC(=O)CN(c2ccc(C(C)C)cc2)S(=O)(=O)c2c(C)nn(C)c2C)c1C`: -11.3% (inactive). In the case of `O=C(Nc1nnc(C2=COCCO2)o1)c1ccc([N+](=O)[O-])s1`, the Potency is 56.2 µM (active).

Consider `Cc1cc(C)nc(Nc2n[nH]c(-c3ccccc3N)n2)n1`, for which the Potency was 2.24 µM (active).

As to `C#CCOCCOCCOCCNc1nc(N2CCN(C(=O)CCCCCCCCCCNC(=O)[C@H](CCCCN)n3cc(C)nn3)CC2)nc(N2CCN(C(=O)CCCCCCCCCCNC(=O)[C@H](CO)n3cc(CCCSC)nn3)CC2)n1`, the Potency is 56.2 µM (active).

With `CCc1ccc(CN(Cc2ccco2)C(=O)c2ccccc2Cl)cc1`, the “activity change, negative = inhibition” value is -2.2% (inactive).

`O=C(CCc1nc(CN2CCN(S(=O)(=O)c3ccc(Cl)cc3)CC2)no1)N1CCCCC1`: the “activity change, negative = inhibition” value is -17.9% (inactive). As to `CN(C)S(=O)(=O)c1ccc(C(=O)N(Cc2cccnc2)c2nc3c(F)cc(F)cc3s2)cc1`, the “activity change, negative = inhibition” value is -19.2% (inactive). Turning to `COc1ccccc1N1CCN(c2ncnc3onc(-c4cccc(Cl)c4)c23)CC1`, the “activity change, negative = inhibition” value is -13.2% (inactive). `Cc1ccc(-c2nc3ccccn3c2Nc2c(C)cccc2C)o1`: the Potency is 50.1 µM (active).

As to `CCc1cccc(NC(=O)CSc2nccn2C)c1`, the “activity change, negative = inhibition” value is -5.6% (inactive). For the compound `COc1ccc(CCNC(=O)c2ccc3c(c2)sc2nc(-c4ccc(C)cc4)cn23)cc1OC`, the “activity change, negative = inhibition” value is -2.96% (inactive). For `CC1=C(C(=O)OCC(C)C)C(c2ccc(OCc3ccccc3)cc2)N2C(=O)CCSC2=N1` (stereo unspecified), the “activity change, negative = inhibition” value was -15.6% (inactive).

Take `O=C(Nc1nnc(-c2ccccc2F)s1)c1ccccc1F`: the “activity change, negative = inhibition” value is -11% (inactive). `COc1cccc2c(O)cc(=O)n(C)c12`: the “activity change, negative = inhibition” value is -1.39% (inactive). `Cc1ccc(C)c2sc(NC(=O)c3ccc(S(=O)(=O)N4CCCC4)cc3)nc12`: the “activity change, negative = inhibition” value was -7.14% (inactive). Still for that read-out and setting: the same measure for `COc1cccc(OCCn2c(-c3ccc(Br)cc3)nc3ccccc3c2=O)c1`: 18.7% (inactive). On the same count and under the same terms, the same measure for `CCOc1cc(C2C(C(=O)c3ccco3)=C(O)C(=O)N2Cc2ccccc2)ccc1O` (stereo unspecified): -27.6% (inactive). For `Cc1c(NC(=O)CN(C)CC(=O)Nc2ccc(F)c(F)c2F)c(=O)n(-c2ccccc2)n1C`, the “activity change, negative = inhibition” value is 5.56% (inactive). Consider `C=C1c2c(Cl)ccc(O)c2C(O)=C2C(=O)[C@]3(O)C(O)=C(C(N)=O)C(=O)[C@@H](N(C)C)[C@@H]3[C@@H](O)C12` (stereo partly specified), for which the Potency is 2 µM (active).

On to `O=C(CN1CCC(O)(c2ccccc2)CC1)Nc1ccc2c(c1)OCCO2`, for which the “activity change, negative = inhibition” value was -14.5% (inactive). On the same count and under the same terms, the same measure for `COC(=O)c1ccc(OC)c(Cn2c(=O)n(Cc3ccccc3)c(=O)c3c2c2cc(OC)ccc2n3C)c1`: -11.3% (inactive); for `CCc1nnc(SCC(=O)Nc2cc(OC)ccc2OC)nc1CC`: -0.649% (inactive).

As for `COc1ccc(CNC(=O)c2cc3c(-c4ccccc4F)nn(C)c3s2)c(OC)c1`, the “activity change, negative = inhibition” value was -20.3% (inactive).
